# Laboratory results: paper PMC7862700, “An all-to-all approach to the identification of sequence-specific readers for epigenetic DNA modifications on cytosine”
# Columns and labels:
# Test in all cases: DAPPL (digital affinity profiling via proximity ligation, sequencing); 10 mM Tris-HCl pH 7.5, 50 mM NaCl, 1 mM DTT, 4% glycerol, room temperature, 30 min; GST-TFs on glutathione beads, 16-mer random dsDNA library, 0.1% formaldehyde crosslink after washing; high values mean tight binding
# [1] = molecular target: T1, FLI1 (Homo sapiens, UniProt Q01543 1-452); details: protein: recombinant; tags: N-terminal GST; dsDNA, one strand shown
# T1 sequence: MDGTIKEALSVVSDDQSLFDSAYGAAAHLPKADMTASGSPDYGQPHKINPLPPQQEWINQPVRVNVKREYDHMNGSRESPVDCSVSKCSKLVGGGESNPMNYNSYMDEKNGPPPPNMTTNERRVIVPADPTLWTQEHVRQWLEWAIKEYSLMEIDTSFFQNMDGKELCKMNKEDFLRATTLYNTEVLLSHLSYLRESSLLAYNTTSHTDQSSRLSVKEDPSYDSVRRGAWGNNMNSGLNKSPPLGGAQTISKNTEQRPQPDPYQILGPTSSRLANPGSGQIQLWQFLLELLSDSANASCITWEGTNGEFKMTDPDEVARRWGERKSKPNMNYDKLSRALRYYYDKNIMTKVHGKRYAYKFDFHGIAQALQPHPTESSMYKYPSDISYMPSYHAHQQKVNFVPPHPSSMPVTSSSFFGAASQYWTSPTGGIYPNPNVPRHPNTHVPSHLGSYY
# Procedure, shortened: (§1)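 Human transcription factors fused to GST were expressed in yeast, captured on glutathione beads, given DNA barcodes and pooled with a GST-only negative control. Pools were incubated with 200 nmole of a 16-mer random double-stranded DNA library in Tris/NaCl/DTT/glycerol buffer at room temperature for 30 min. They were then washed, crosslinked with 0.1% formaldehyde, proximity-ligated (BsaI/T4 ligase, 1 h, 37 °C), PCR-amplified and sequenced on an Illumina NextSeq500. Binding signal is each 6-mer's read frequency for a factor divided by its frequency for the GST control.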
# [2] = molecular target: T2, ELK1 (Homo sapiens, UniProt P19419 1-428); details: protein: recombinant; tags: N-terminal GST; dsDNA, one strand shown
# T2 sequence: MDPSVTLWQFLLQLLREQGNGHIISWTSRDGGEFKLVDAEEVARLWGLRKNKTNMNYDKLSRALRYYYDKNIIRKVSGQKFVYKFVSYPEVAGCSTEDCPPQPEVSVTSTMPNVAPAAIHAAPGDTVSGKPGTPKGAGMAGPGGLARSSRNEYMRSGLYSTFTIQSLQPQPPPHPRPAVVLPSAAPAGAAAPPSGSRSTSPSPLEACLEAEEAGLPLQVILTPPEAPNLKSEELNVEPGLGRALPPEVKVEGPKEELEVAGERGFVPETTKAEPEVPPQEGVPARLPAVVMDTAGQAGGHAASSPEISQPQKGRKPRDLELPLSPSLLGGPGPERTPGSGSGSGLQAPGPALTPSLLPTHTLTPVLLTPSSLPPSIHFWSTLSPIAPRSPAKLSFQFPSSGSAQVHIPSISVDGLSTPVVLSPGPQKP
# Procedure, shortened: as §1
# [3] = molecular target: T3, GABPA (Homo sapiens, UniProt Q06546 1-454); details: protein: recombinant; tags: N-terminal GST; dsDNA, one strand shown
# T3 sequence: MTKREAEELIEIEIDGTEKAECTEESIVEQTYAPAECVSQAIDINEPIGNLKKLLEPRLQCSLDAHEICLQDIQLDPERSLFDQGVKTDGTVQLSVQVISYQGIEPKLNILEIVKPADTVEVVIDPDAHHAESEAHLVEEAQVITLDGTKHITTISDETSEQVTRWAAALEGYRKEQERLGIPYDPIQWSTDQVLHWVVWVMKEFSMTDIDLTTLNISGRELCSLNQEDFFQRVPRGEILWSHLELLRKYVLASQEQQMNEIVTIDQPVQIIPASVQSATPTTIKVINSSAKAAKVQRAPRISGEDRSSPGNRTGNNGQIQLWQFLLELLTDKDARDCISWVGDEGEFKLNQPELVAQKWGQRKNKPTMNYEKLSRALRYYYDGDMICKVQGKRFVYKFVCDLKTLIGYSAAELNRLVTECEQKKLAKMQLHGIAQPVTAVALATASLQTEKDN
# Procedure, shortened: as §1
# [4] = molecular target: T4, ERG (Homo sapiens, UniProt P11308 1-479); details: protein: recombinant; tags: N-terminal GST; dsDNA, one strand shown
# T4 sequence: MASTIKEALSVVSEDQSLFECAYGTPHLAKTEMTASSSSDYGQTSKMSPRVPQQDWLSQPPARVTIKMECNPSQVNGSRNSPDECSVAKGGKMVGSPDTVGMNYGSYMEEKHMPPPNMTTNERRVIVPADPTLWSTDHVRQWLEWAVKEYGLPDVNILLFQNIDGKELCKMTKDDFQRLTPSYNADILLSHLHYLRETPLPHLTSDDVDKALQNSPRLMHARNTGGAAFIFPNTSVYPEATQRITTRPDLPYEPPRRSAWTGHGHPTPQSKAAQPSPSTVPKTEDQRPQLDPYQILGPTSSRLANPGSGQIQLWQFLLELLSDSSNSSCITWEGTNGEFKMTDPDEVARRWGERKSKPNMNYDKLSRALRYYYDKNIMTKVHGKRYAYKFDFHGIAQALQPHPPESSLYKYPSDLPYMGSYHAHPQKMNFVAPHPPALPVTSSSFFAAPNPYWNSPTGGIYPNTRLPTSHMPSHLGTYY
# Procedure, shortened: as §1
# [5] = molecular target: ELF1 (Homo sapiens, UniProt P32519 1-619); details: protein: recombinant; tags: N-terminal GST; dsDNA, one strand shown
# Chain of ELF1 (P32519 whole entry): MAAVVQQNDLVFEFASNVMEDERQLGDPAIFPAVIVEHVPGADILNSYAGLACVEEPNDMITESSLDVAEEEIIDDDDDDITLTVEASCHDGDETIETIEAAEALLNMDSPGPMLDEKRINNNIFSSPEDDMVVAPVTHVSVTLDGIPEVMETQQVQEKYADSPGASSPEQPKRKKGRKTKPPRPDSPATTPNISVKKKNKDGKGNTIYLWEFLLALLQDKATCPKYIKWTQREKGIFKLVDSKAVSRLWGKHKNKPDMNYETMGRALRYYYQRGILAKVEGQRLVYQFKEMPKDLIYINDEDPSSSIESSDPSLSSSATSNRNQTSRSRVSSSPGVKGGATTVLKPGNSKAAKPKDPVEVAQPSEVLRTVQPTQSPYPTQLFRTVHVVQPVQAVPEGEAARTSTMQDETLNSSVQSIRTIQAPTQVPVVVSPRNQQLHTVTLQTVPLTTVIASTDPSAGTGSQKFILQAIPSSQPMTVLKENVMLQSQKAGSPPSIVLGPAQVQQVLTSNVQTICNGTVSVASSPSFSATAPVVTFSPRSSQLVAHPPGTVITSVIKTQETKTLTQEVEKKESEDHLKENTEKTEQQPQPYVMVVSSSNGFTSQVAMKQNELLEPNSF
# Procedure, shortened: as §1
# [6] = molecular target: T5, EHF (Homo sapiens, UniProt Q9NZC4 1-300); details: protein: recombinant; tags: N-terminal GST; dsDNA, one strand shown
# T5 sequence: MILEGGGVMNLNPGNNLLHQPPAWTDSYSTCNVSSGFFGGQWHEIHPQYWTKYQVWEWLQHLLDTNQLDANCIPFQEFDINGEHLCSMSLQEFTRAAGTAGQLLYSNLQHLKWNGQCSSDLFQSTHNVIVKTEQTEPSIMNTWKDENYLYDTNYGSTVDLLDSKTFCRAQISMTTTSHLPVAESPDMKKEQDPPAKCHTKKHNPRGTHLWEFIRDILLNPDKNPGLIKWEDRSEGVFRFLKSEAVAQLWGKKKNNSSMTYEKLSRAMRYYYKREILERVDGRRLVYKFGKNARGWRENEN
# Procedure, shortened: as §1
# [7] = molecular target: SPI1 (Homo sapiens, UniProt P17947 1-270); details: protein: recombinant; tags: N-terminal GST; dsDNA, one strand shown
# Procedure, shortened: as §1
# [8] = molecular target: SPIB (Homo sapiens, UniProt Q01892 1-262); details: protein: recombinant; tags: N-terminal GST; dsDNA, one strand shown
# Chain of SPIB (Q01892 whole entry): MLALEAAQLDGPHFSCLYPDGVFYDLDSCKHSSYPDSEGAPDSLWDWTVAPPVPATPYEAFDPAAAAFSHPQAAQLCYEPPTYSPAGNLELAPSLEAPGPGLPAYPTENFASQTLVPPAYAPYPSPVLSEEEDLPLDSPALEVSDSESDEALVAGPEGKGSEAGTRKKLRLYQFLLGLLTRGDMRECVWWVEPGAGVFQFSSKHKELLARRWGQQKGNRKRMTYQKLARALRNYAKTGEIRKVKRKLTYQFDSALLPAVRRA
# Procedure, shortened: as §1
# [9] = molecular target: T6, ELK3 (Homo sapiens, UniProt P41970 1-407); details: protein: recombinant; tags: N-terminal GST; dsDNA, one strand shown
# T6 sequence: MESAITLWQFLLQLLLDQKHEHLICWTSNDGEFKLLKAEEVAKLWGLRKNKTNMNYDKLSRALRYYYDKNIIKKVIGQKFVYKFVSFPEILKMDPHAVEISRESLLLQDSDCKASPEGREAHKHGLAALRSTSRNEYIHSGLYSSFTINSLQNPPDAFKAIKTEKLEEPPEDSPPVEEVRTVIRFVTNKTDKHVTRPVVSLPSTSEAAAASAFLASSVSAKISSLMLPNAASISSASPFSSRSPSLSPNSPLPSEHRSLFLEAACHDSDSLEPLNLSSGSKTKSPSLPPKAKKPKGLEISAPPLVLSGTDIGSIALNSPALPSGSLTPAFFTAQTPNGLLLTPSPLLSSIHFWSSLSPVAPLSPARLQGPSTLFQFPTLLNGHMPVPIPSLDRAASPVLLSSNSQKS
# Procedure, shortened: as §1
# [10] = molecular target: T7, FEV (Homo sapiens, UniProt Q99581 1-238); details: protein: recombinant; tags: N-terminal GST; dsDNA, one strand shown
# T7 sequence: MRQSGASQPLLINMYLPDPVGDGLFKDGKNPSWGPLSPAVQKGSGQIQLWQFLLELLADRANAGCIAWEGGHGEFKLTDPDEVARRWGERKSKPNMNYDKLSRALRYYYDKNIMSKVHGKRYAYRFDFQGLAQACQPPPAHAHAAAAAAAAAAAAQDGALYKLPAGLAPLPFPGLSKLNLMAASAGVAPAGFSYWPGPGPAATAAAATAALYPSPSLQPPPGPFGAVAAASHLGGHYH
# Procedure, shortened: as §1
# [11] = molecular target: ETV5 (Homo sapiens, UniProt P41161 1-510); details: protein: recombinant; tags: N-terminal GST; dsDNA, one strand shown
# Chain of ETV5 (P41161 whole entry): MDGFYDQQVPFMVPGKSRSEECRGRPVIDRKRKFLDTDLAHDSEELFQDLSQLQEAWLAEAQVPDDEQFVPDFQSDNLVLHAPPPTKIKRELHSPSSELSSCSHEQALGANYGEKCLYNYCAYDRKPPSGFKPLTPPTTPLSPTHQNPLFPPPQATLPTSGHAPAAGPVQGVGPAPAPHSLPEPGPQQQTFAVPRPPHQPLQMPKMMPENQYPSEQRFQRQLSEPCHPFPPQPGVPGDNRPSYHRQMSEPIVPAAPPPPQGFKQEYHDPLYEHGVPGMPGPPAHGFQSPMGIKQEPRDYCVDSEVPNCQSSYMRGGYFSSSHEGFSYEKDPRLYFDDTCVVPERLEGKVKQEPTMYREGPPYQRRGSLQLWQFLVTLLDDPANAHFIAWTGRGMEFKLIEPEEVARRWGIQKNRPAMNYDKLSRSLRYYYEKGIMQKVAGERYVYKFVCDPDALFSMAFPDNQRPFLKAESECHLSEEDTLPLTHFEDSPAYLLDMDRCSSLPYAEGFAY
# Procedure, shortened: as §1
# [12] = molecular target: HSF1 (Homo sapiens, UniProt Q00613 1-529); details: protein: recombinant; tags: N-terminal GST; chain copies: 3; dsDNA, one strand shown
# Chain of HSF1 (Q00613 whole entry): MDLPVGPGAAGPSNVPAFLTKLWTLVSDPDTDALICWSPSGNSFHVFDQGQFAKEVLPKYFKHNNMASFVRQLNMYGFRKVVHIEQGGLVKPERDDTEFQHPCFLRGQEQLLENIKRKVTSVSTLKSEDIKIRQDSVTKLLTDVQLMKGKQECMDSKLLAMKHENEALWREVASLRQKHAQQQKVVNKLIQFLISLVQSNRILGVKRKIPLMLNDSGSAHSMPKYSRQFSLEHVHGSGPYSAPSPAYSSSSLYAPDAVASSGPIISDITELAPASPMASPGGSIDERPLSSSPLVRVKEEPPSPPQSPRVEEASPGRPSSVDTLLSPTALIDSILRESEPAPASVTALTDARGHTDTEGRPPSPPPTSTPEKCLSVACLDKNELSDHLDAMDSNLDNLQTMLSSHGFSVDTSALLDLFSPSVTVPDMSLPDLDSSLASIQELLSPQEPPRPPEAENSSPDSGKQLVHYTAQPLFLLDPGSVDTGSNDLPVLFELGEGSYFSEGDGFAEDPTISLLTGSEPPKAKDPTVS
# Procedure, shortened: as §1
# [13] = molecular target: T8, SPIC (Homo sapiens, UniProt Q8N5J4 1-248); details: protein: recombinant; tags: N-terminal GST; dsDNA, one strand shown
# T8 sequence: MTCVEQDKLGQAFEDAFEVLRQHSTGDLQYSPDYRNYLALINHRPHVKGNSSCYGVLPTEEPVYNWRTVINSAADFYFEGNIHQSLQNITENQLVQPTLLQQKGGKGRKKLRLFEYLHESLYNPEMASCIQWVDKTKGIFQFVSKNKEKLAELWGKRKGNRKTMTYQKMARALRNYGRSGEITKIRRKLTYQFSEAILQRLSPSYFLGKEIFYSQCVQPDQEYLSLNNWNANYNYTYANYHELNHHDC
# Procedure, shortened: as §1
# [14] = molecular target: ELF4 (Homo sapiens, UniProt Q99607 1-663); details: protein: recombinant; tags: N-terminal GST; dsDNA, one strand shown
# Chain of ELF4 (Q99607 whole entry): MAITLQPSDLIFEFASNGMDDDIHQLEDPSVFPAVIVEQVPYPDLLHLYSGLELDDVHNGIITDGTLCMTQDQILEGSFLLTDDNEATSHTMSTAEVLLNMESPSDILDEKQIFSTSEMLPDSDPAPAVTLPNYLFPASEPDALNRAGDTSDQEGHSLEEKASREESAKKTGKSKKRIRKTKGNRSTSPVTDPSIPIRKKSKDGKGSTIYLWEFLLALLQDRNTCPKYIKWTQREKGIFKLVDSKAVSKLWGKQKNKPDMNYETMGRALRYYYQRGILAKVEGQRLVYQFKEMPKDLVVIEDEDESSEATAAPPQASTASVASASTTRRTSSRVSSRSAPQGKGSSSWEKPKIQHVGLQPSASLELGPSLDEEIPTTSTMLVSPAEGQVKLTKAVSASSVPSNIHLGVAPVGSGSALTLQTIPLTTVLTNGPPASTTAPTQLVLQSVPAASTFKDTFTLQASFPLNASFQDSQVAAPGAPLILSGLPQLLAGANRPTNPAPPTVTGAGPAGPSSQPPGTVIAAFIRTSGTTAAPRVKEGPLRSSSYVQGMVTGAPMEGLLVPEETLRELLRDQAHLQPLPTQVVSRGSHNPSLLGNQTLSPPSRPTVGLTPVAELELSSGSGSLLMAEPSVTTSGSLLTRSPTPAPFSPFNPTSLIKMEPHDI
# Procedure, shortened: as §1
# [15] = molecular target: T9, ELK4 (Homo sapiens, UniProt P28324-2 1-405); details: protein: recombinant; tags: N-terminal GST; dsDNA, one strand shown
# T9 sequence: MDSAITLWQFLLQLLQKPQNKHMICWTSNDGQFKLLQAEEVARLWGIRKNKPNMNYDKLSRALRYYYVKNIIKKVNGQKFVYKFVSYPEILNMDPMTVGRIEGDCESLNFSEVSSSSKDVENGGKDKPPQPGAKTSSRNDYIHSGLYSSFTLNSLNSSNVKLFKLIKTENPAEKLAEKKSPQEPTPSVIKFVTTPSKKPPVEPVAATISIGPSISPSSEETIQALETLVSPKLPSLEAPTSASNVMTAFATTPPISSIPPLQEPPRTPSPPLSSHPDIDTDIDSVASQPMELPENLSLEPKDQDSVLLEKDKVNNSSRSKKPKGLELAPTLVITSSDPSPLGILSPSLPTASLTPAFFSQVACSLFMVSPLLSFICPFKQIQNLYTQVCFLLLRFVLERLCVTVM
# Procedure, shortened: as §1
# [16] = molecular target: T10, ETV2 (Homo sapiens, UniProt O00321 1-342); details: protein: recombinant; tags: N-terminal GST; dsDNA, one strand shown
# T10 sequence: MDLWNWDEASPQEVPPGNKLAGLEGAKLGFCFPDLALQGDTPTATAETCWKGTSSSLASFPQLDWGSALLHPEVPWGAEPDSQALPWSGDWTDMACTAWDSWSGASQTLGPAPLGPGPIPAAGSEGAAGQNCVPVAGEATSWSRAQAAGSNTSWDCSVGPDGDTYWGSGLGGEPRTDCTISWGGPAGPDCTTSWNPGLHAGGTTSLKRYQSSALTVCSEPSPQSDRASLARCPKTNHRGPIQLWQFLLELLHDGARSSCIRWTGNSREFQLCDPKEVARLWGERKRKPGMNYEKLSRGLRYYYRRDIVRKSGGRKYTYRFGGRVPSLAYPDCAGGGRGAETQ
# Procedure, shortened: as §1
# [17] = molecular target: T11, ELF3 (Homo sapiens, UniProt P78545 1-371); details: protein: recombinant; tags: N-terminal GST; dsDNA, one strand shown
# T11 sequence: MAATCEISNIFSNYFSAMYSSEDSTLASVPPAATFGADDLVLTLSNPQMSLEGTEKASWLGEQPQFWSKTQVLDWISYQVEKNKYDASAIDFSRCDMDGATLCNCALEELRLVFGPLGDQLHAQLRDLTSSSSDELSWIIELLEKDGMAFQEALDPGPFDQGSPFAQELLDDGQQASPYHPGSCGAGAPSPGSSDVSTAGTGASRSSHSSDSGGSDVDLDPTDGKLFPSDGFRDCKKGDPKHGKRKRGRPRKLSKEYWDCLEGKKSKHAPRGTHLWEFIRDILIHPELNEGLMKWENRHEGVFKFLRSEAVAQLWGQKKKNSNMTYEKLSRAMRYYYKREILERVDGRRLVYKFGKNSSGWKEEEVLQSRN
# Procedure, shortened: as §1
# [18] = molecular target: CRX (Homo sapiens, UniProt O43186 1-299); details: protein: recombinant; tags: N-terminal GST; dsDNA, one strand shown
# Chain of CRX (O43186 whole entry): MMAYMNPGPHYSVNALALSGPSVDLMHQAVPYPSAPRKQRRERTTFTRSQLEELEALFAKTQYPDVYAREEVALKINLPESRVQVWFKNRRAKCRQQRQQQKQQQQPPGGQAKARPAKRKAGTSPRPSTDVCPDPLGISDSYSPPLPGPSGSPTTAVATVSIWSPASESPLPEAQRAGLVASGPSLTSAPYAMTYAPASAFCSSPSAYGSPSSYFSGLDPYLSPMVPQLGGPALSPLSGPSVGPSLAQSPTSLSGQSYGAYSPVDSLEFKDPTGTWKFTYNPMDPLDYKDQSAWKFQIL
# Procedure, shortened: as §1
# [19] = molecular target: ETV1 (Homo sapiens, UniProt P50549 1-477); details: protein: recombinant; tags: N-terminal GST; dsDNA, one strand shown
# Chain of ETV1 (P50549 whole entry): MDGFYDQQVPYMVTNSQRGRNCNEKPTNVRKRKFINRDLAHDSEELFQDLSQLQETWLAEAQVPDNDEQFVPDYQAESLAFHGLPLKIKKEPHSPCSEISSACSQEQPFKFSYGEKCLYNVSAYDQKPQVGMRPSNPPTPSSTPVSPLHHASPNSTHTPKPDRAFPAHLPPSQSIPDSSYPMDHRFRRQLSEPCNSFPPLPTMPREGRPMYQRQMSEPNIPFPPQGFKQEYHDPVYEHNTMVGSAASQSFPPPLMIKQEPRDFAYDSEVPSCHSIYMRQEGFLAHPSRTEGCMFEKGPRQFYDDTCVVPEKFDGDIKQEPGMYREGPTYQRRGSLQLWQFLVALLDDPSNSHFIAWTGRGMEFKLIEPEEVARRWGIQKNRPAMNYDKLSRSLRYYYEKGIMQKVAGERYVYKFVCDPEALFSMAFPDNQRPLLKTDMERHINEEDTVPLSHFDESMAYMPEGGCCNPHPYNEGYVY
# Procedure, shortened: as §1
sequence,measurement,setting,value
ATTCCG,binding signal,[1],"1.84 fold enrichment (6-mer frequency, TF over GST control)"
same,binding signal,[2],"1.84 fold enrichment (6-mer frequency, TF over GST control)"
same,binding signal,[3],"1.65 fold enrichment (6-mer frequency, TF over GST control)"
same,binding signal,[4],"1.82 fold enrichment (6-mer frequency, TF over GST control)"
same,binding signal,[5],"1.61 fold enrichment (6-mer frequency, TF over GST control)"
same,binding signal,[6],"1.86 fold enrichment (6-mer frequency, TF over GST control)"
same,binding signal,[7],"1.69 fold enrichment (6-mer frequency, TF over GST control)"
same,binding signal,[8],"1.78 fold enrichment (6-mer frequency, TF over GST control)"
same,binding signal,[9],"1.78 fold enrichment (6-mer frequency, TF over GST control)"
same,binding signal,[10],"1.79 fold enrichment (6-mer frequency, TF over GST control)"
same,binding signal,[11],"1.97 fold enrichment (6-mer frequency, TF over GST control)"
same,binding signal,[12],"1.52 fold enrichment (6-mer frequency, TF over GST control)"
same,binding signal,[13],"1.82 fold enrichment (6-mer frequency, TF over GST control)"
same,binding signal,[14],"1.61 fold enrichment (6-mer frequency, TF over GST control)"
same,binding signal,[15],"1.54 fold enrichment (6-mer frequency, TF over GST control)"
same,binding signal,[16],"1.79 fold enrichment (6-mer frequency, TF over GST control)"
same,binding signal,[17],"1.78 fold enrichment (6-mer frequency, TF over GST control)"
same,binding signal,[18],"1.27 fold enrichment (6-mer frequency, TF over GST control)"
same,binding signal,[19],"1.81 fold enrichment (6-mer frequency, TF over GST control)"
